# Measured values reported in PubChem BioAssay AID651839 (Vanderbilt Specialized Chemistry Center, 2012).
# Potency and affinity values are given separately. A number with no mark means an inactive call.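 How the source made its calls: active means compounds whose mean inhibitory potency against the glutamate signal is under 30 µM; inactive means the rest.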
# Target: Metabotropic glutamate receptor 3 (Rattus norvegicus) (UniProt P31422)
# Test: inhibition of rat mGlu3 glutamate signaling – HEK/GIRK cells, thallium flux, dose response (AID 651839)
# Conditions: HEK293 GIRK rat mGlu3, thallium flux fluorescence; series mostly up to 30 µM; percent of glutamate max response: at the top concentration
# Metabotropic glutamate receptor 3 (Rattus norvegicus), sequence (P31422 whole entry, looked up): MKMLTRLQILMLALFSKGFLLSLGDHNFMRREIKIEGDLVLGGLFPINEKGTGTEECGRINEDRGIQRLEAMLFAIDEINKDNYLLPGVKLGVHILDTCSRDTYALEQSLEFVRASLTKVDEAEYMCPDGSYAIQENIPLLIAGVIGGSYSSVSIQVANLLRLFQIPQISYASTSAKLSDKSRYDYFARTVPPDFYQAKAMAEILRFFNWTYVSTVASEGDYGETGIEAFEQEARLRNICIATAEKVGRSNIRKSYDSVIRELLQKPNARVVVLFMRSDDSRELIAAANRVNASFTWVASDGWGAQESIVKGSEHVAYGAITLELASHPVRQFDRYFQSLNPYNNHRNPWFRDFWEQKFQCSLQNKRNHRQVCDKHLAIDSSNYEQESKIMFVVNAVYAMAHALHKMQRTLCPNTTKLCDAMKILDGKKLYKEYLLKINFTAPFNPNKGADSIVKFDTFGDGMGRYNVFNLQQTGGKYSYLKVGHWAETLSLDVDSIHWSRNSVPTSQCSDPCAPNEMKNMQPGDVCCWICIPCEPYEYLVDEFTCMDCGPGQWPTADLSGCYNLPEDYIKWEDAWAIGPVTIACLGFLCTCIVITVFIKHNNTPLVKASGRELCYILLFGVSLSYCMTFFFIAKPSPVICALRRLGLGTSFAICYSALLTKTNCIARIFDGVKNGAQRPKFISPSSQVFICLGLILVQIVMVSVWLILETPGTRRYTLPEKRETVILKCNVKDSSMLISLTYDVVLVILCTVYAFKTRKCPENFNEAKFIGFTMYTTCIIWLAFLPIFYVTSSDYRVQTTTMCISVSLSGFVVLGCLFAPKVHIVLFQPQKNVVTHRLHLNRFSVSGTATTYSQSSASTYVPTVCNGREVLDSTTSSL
row,Structure (SMILES),percent of glutamate max response
1,COc1ccc(C#Cc2ccc(C(=O)NC(C)(C)CO)cc2)c(F)c1,90.1
2,COc1ccc(COc2ccc(C(=O)N3CCC(OC)C3)cc2)cc1 (stereo not given),93.4
3,COc1ccc(COc2ccc(C(=O)N3CCC(CO)C3)cc2)cc1 (stereo not given),88.3
4,COc1ccc(COc2ccc(C(=O)N3CCCC(OC)C3)cc2)cc1 (stereo not given),83.7
5,O=C(c1ccc2cc(-c3ccncc3)ccc2c1)N1CCCC(CO)C1 (stereo not given),98.1
6,COc1ccc(COc2ccc(C(=O)N3CC[C@@H](O)C3)cc2)cc1,86
7,COc1ccc(COc2ccc(C(=O)NCCC(C)(C)C)cc2)cc1,83.7
8,COc1ccc(C#Cc2ccc(C(=O)NCC(C)(C)O)cc2)c(F)c1,82.2
9,COc1ccc(C#Cc2ccc(C(=O)NCCC(C)(C)C)cc2)c(F)c1,95
10,COc1ccc(COc2ccc(C(=O)N3CC[C@H](O)C3)cc2)cc1,91.9
